PubChem BioAssay AID1520 (The Scripps Research Institute Molecular Screening Center, 2009)
This is one part of the list. Active and inactive are the calls of the source.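 Rule for the calls: active = cell growth inhibition above the hit limit set in the earlier mutant JAK2 cell screen (cut at about 27% in these data); inactive = the rest.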

Assay: parental Ba/F3 cell viability inhibition, counter-screen for JAK2V617F inhibitor project, murine pro-B, CellTiter-Glo luminescence (AID 1520);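 note: plate controls were DMSO-treated cells for no effect and JAK Inhibitor I control wells for full effect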
Conditions: at 5.6 µM, stronger effect = higher value, cells kept alive by added IL-3

SMILES	inhibition
CCC1CCCCN1CCCNC(=O)c1cc2c(Cl)nc3ccccc3c2s1 (stereo unspecified)	0.54% (inactive)
c1ccc2c(c1)CSc1sccc1C2=C1CCNCC1	0.77% (inactive)
COc1ccccc1N1CCN(Cc2ccc(OC)c3ccccc23)CC1	-5.1% (inactive)
COc1ccc(OC)c(Nc2nc(-c3ccc(O)c(O)c3)cs2)c1	72.9% (active)
CN(Cc1ccc2nsnc2c1)Cc1nc(Cc2cccc(F)c2)no1	-7.97% (inactive)
N#C/C=C\Oc1ccc(Cl)cc1N	-2.4% (inactive)
